Results filed as inconclusive are left out. The source made the active and inactive calls. How the source made its calls, unless noted: active means hit-call score of the fitted dose curve at least 0.9, where 1 is the maximum; inactive means score below 0.9.
Legend:
[1] = biological target: Paired box protein Pax-6 (Homo sapiens) (UniProt P26367); test: ATG_Pax6_CIS: Attagene CIS-FACTORIAL HepG2 Assay for human Paired Box 6 (PAX6) (AID 2282956); settings: HepG2 CIS-FACTORIAL PAX6 reporter transcription, RNA readout; actives raise or lower the signal
Sequence of Paired box protein Pax-6 (Homo sapiens) (P26367 whole entry, looked up): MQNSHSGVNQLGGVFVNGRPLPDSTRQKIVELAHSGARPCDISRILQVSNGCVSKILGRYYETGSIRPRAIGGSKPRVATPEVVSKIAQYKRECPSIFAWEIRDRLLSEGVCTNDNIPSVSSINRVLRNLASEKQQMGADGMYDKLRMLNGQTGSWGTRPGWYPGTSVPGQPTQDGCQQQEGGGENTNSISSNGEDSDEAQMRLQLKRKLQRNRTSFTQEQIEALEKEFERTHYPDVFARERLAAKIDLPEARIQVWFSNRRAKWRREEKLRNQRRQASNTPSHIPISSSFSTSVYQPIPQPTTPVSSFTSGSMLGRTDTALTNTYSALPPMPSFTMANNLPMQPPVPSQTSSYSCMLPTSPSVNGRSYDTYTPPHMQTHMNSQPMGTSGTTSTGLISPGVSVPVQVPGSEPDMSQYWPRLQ
Procedure, shortened: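 HepG2 cells transiently transfected with cis-promoter-driven multiplexed reporter units sensing endogenous transcription factor activity; 24 h chemical exposure. Reporter mRNA quantified by RT-PCR, 6-FAM labelling, HpaI digestion and capillary electrophoresis; bidirectional fit versus DMSO baseline.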

[2] = ATG_PXRE_CIS: Attagene CIS-FACTORIAL HepG2 Assay for human Pregnane X Receptor Element (PXRE) (AID 2282957); settings: HepG2 Attagene CIS-FACTORIAL PXRE reporter, mRNA; actives raise or lower the signal
Procedure, shortened: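 HepG2 cells transiently transfected with cis-regulated multiple reporter transcription units; endogenous factor activity measured as reporter mRNA 24 h after dosing. RT-PCR, fluorescent primer extension, HpaI digestion, capillary electrophoresis; bidirectional fit versus DMSO baseline.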

[3] = ATG_PPRE_CIS: Attagene CIS-FACTORIAL HepG2 Assay for human Peroxisome Proliferator-activated Response Element (PPRE) (AID 2282958); settings: HepG2 PPRE cis-element reporter, Attagene transcription factor profiling; actives raise or lower the signal
Procedure, shortened: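 Multiplexed reporter transcription units under cis-regulatory promoters were transfected into HepG2 cells to capture endogenous factor activity. A 24 h incubation preceded RNA isolation and fluorescent RT-PCR fragment analysis.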

[4] = ATG_RORE_CIS: Attagene CIS-FACTORIAL HepG2 Assay for human RAR-related Orphan Receptor Element (RORE) (AID 2282959); settings: HepG2 Attagene cis-factorial RORE reporter, mRNA; actives raise or lower the signal
Procedure, shortened: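 Fluorescence intensity of reporter-specific cDNA fragments, separated by capillary electrophoresis, gives the signal. Source: HepG2 liver cells transiently transfected with cis-element reporters and exposed 24 h; DMSO-normalized bidirectional fit.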

[5] = ATG_Sox_CIS: Attagene CIS-FACTORIAL HepG2 Assay for human SRY-box transcription factor (SOX) (AID 2282960); settings: HepG2 Attagene cis-factorial SOX reporter, mRNA; actives raise or lower the signal
Procedure, shortened: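 After 24 h of chemical treatment, transfected HepG2 reporter cells are lysed for total RNA. Transcript levels come from RT-PCR with labelled primer extension and capillary electrophoresis, analysed bidirectionally versus DMSO.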

[6] = biological target: Transcription factor Sp1 (Homo sapiens) (UniProt P08047); test: ATG_Sp1_CIS: Attagene CIS-FACTORIAL HepG2 Assay for human Specificity Protein 1 (Sp1) (AID 2282961); settings: HepG2 Sp1 cis-reporter transcription, actives raise or lower the signal
Sequence of Transcription factor Sp1 (Homo sapiens) (P08047 whole entry, looked up): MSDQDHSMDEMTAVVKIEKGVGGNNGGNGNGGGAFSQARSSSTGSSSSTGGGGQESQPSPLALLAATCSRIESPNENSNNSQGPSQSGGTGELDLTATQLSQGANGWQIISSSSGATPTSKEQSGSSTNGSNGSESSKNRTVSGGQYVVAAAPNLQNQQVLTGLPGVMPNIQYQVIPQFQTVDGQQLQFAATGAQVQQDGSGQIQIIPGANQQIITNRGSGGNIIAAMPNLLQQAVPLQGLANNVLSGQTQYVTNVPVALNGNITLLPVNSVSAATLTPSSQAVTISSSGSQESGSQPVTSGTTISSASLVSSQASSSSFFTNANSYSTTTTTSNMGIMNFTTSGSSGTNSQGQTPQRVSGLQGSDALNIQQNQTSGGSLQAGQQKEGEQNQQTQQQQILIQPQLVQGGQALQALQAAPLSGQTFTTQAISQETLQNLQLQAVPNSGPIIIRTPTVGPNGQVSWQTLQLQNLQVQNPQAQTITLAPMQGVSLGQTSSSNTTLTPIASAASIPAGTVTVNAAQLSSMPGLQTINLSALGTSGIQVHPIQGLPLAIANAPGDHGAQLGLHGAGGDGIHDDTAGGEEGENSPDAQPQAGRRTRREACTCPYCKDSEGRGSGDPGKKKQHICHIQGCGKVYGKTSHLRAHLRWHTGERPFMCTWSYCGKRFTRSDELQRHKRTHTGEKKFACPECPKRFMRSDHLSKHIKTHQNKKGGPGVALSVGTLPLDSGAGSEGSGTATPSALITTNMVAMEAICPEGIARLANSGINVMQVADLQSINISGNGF
Procedure, shortened: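 Sp1-driven reporter mRNA, read as capillary electrophoresis fluorescence after RT-PCR, in transiently transfected HepG2 cells dosed for 24 h; signal change in either direction relative to DMSO.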

[7] = ATG_SREBP_CIS: Attagene CIS-FACTORIAL HepG2 Assay for human Sterol Regulatory Element Binding (SREBP) (AID 2282962); settings: HepG2 Attagene cis-factorial SREBP reporter, mRNA; actives raise or lower the signal
Procedure, shortened: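 HepG2 cells transiently transfected with multiplexed cis-promoter reporter units sensing endogenous transcription factors; reporter mRNA measured 24 h after dosing by RT-PCR, 6-FAM labeling, HpaI digestion and capillary electrophoresis. Bidirectional fit versus DMSO.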

[8] = biological target: Signal transducer and activator of transcription 3 (Homo sapiens) (UniProt P40763); test: ATG_STAT3_CIS: Attagene CIS-FACTORIAL HepG2 Assay for human Signal Transducer and Activator of Transcription 3 (STAT3) (AID 2282963); settings: HepG2, Attagene cis-factorial STAT3 reporter transcription; actives raise or lower the signal
Sequence of Signal transducer and activator of transcription 3 (Homo sapiens) (P40763 whole entry, looked up): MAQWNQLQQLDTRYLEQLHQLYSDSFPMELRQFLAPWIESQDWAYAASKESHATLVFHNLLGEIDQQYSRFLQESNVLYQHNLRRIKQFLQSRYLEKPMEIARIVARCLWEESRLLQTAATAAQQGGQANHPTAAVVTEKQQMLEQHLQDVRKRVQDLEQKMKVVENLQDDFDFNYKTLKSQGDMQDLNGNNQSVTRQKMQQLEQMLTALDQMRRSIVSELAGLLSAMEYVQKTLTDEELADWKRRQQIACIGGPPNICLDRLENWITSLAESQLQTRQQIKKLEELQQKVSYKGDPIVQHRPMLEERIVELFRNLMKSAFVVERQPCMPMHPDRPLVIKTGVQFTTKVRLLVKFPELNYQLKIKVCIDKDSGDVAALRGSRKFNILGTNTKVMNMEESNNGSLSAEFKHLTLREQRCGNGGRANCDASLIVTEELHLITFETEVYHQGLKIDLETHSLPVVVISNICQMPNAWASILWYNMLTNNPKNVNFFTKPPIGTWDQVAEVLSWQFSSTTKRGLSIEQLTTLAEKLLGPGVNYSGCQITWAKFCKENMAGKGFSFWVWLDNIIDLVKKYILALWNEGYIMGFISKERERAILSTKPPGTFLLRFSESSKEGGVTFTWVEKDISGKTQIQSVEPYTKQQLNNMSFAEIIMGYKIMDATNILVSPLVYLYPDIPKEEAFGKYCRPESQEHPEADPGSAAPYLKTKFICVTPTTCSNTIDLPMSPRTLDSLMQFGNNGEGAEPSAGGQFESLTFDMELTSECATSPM
Procedure, shortened: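 HepG2 cells transiently transfected with cis-element-driven multiple reporter transcription units; after 24 h chemical exposure, reporter mRNA measured by RT-PCR, 6-FAM primer-extension labelling, HpaI digestion and capillary electrophoresis. Bidirectional fitting versus DMSO baseline.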

[9] = ATG_TA_CIS: Attagene CIS-FACTORIAL HepG2 Assay for human TA Basal Promoter (AID 2282964); settings: HepG2 Attagene CIS-factorial TA basal promoter reporter; actives raise or lower the signal
Procedure, shortened: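 Transient MRTU transfection of HepG2 preceded 24 h compound exposure. Reporter mRNA levels were then read by RT-PCR with capillary electrophoresis, and this background-control endpoint was fitted bidirectionally to DMSO.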

[10] = ATG_TCF_b_cat_CIS: Attagene CIS-FACTORIAL HepG2 Assay for human T-Cell-Factor with beta-catenin (TCF/b-cat) (AID 2282965); settings: HepG2 TCF/beta-catenin cis-reporter transcription, actives raise or lower the signal
Procedure, shortened: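 Using capillary electrophoresis as the read-out, labelled reporter cDNA fragments from transiently transfected HepG2 were sized and quantified. Exposure lasted 24 hours; activity in either direction was referenced to DMSO.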

[11] = ATG_TAL_CIS: Attagene CIS-FACTORIAL HepG2 Assay for human TAL Basal Promoter (AID 2282966); settings: HepG2 Attagene cis-factorial TAL promoter reporter; actives raise or lower the signal;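 further: background control endpoint measuring basal TAL promoter reporter mRNA not a specific factor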
Procedure, shortened: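 HepG2 cells were transiently transfected with promoter-driven multiplexed reporter units and dosed for 24 h. Reporter mRNA was measured by RT-PCR with capillary electrophoresis fluorescence; bidirectional fits used DMSO as baseline, serving as a background control.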

[12] = biological target: Nuclear receptor subfamily 1 group I member 3 (Homo sapiens) (UniProt Q14994); test: ATG_CAR_TRANS: Attagene TRANS-FACTORIAL HepG2 Assay for human Constitutive Androstane Receptor (CAR) (AID 2282969; active means hit-call score of the fitted dose curve at least 0.9, where 1 is the maximum;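 further: activators raise reporter mRNA above DMSO so AC50 marks induction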); settings: HepG2 Attagene TRANS-FACTORIAL CAR reporter
Sequence of Nuclear receptor subfamily 1 group I member 3 (Homo sapiens) (Q14994 whole entry, looked up, the tested form may be a part): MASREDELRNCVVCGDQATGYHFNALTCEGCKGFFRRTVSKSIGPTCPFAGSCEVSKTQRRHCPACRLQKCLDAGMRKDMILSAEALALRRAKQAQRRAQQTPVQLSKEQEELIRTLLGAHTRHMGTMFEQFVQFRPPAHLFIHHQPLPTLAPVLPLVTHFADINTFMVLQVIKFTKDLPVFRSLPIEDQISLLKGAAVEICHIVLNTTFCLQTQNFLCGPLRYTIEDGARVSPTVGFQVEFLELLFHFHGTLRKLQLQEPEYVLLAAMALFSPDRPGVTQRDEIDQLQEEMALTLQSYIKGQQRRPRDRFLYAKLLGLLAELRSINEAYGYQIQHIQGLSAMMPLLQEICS
Procedure, shortened: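 HepG2 cells transiently transfected with multiplexed GAL4-UAS reporter units expressing chimeric NR-Gal4 proteins; compound exposure 24 h. Reporter mRNA measured by RT-PCR, 6-FAM labelling, HpaI digestion and capillary electrophoresis; gain-of-signal fitted against DMSO baseline.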

[13] = biological target: Estrogen receptor (Homo sapiens) (UniProt P03372); test: ATG_ERa_TRANS: Attagene TRANS-FACTORIAL HepG2 Assay for human Estrogen Receptor alpha (ERa) (AID 2282970; active means hit-call score of the fitted dose curve at least 0.9, where 1 is the maximum); settings: HepG2 Attagene TRANS ERa GAL4 reporter, mRNA
Sequence of Estrogen receptor (Homo sapiens) (P03372 whole entry, looked up, the tested form may be a part): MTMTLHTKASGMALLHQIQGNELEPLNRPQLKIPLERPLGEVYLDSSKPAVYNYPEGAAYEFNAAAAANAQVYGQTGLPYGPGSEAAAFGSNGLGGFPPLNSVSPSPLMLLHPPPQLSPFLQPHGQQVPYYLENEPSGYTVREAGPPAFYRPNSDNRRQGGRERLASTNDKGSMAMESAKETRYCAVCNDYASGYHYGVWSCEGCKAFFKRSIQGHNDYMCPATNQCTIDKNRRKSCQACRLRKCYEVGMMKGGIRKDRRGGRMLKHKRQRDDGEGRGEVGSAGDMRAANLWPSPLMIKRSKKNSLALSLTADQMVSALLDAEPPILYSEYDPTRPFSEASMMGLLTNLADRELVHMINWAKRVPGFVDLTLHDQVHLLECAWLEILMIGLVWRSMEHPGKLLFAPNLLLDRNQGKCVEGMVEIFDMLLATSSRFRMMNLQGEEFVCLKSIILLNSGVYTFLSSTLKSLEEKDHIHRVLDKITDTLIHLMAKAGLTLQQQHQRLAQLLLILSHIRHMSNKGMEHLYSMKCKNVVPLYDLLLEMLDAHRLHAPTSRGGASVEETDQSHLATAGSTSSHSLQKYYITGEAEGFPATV
Procedure, shortened: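 HepG2 cells transiently transfected with multiplexed GAL4-UAS reporter units; ERa activity read via exogenous chimeric NR-Gal4 protein. After 24 hour compound exposure, reporter mRNA measured by RT-PCR with 6-FAM labelling and capillary electrophoresis; gain-of-signal fitted relative to DMSO.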

[14] = biological target: Steroid hormone receptor ERR1 (Homo sapiens) (UniProt P11474); test: ATG_ERRa_TRANS: Attagene TRANS-FACTORIAL HepG2 Assay for human Estrogen-Related Receptor alpha (ERRa) (AID 2282971; active means hit-call score of the fitted dose curve at least 0.9, where 1 is the maximum); settings: HepG2 Attagene TRANS reporter, ERRa transactivation
Sequence of Steroid hormone receptor ERR1 (Homo sapiens) (P11474 whole entry, looked up, the tested form may be a part): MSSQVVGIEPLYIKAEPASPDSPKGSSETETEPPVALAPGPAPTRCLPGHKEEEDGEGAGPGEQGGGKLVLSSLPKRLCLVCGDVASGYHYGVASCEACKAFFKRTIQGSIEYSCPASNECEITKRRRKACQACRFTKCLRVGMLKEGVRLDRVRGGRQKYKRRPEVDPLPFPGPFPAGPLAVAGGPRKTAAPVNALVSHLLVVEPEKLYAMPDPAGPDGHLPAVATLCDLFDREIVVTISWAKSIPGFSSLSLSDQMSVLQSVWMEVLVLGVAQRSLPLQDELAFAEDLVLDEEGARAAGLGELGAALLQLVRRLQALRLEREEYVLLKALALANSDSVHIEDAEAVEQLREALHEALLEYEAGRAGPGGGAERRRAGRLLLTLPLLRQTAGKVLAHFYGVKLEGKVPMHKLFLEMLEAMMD
Procedure, shortened: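 HepG2 cells transiently transfected with multiplexed GAL4-UAS reporter units reading chimeric ERRa-Gal4 activity; 24 h compound exposure. Reporter mRNA measured by RT-PCR, 6-FAM labelling, HpaI digest and capillary electrophoresis; gain of signal fitted versus DMSO baseline.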

[15] = biological target: X-box-binding protein 1 (Homo sapiens) (UniProt P17861); test: ATG_Xbp1_CIS: Attagene CIS-FACTORIAL HepG2 Assay for human X-box Binding Protein 1 (XBP1) (AID 2282972); settings: HepG2 XBP1 cis-element reporter, Attagene multiplex; actives raise or lower the signal
Sequence of X-box-binding protein 1 (Homo sapiens) (P17861 whole entry, looked up): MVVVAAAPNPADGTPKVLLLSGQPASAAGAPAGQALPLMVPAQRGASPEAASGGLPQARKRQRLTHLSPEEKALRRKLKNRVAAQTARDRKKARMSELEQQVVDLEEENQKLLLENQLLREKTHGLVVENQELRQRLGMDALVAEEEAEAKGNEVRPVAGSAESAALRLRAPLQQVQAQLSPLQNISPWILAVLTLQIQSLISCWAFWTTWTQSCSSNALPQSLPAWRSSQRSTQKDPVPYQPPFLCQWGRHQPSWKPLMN
Procedure, shortened: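 HepG2 cells transiently transfected with multiple cis-element reporter units report endogenous TF activity; 24 h exposure, then reporter mRNA measured by RT-PCR, 6-FAM labelling, HpaI digestion and capillary electrophoresis. Bidirectional fitting versus DMSO.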

[16] = biological target: Estrogen-related receptor gamma (Homo sapiens) (UniProt P62508); test: ATG_ERRg_TRANS: Attagene TRANS-FACTORIAL HepG2 Assay for human Estrogen-Related Receptor gamma (ERRg) (AID 2282977; active means hit-call score of the fitted dose curve at least 0.9, where 1 is the maximum;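 further: hits increase reporter signal over DMSO so potencies reflect activators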); settings: HepG2 Attagene TRANS reporter, ERRg transactivation
Sequence of Estrogen-related receptor gamma (Homo sapiens) (P62508 whole entry, looked up, the tested form may be a part): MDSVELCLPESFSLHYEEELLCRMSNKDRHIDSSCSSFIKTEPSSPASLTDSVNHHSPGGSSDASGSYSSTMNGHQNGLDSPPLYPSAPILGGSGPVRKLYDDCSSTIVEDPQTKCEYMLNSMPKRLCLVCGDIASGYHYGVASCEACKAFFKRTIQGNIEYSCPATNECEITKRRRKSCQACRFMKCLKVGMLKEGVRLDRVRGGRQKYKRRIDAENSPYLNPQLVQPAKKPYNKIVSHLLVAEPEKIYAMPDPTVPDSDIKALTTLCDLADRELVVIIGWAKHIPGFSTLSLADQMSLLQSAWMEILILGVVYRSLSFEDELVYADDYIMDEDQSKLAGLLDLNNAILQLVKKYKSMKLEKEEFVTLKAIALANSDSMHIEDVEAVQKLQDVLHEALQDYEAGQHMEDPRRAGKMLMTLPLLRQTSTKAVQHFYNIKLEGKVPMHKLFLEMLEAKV
Procedure, shortened: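 HepG2 cells transiently transfected with multiplexed GAL4-UAS reporter units and chimeric NR-Gal4 constructs were exposed to test chemicals for 24 h. Reporter mRNA was measured by RT-PCR, 6-FAM primer extension, HpaI digestion and capillary electrophoresis; gain-of-signal versus DMSO.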

[17] = ATG_TGFb_CIS: Attagene CIS-FACTORIAL HepG2 Assay for human Transforming Growth Factor (TGF) (AID 2282967); settings: HepG2 Attagene CIS TGFb reporter, mRNA transcription; actives raise or lower the signal
Procedure, shortened: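 After a 24-hour incubation with compound, transfected HepG2 cells were lysed for RNA; reporter cDNA was amplified, fluorescently end-labeled and separated by CE. DMSO served as baseline for bidirectional fits.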

[18] = ATG_VDRE_CIS: Attagene CIS-FACTORIAL HepG2 Assay for human Vitamin D Receptor Element (VDRE) (AID 2282968); settings: HepG2 VDRE cis-reporter transcription, actives raise or lower the signal
Procedure, shortened: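 HepG2 cells transiently transfected with cis-element reporter units, dosed 24 h; reporter mRNA measured by RT-PCR, 6-FAM labeling, HpaI digestion and capillary electrophoresis. Activity fitted bidirectionally against DMSO baseline.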

[19] = ATG_M_19_TRANS: Attagene TRANS-FACTORIAL HepG2 Assay for M19 Transcription Factor (Internal Marker) (AID 2282974; active means hit-call score of the fitted dose curve at least 0.9, where 1 is the maximum); settings: HepG2 Attagene TRANS-FACTORIAL M19 internal marker reporter
Procedure, shortened: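 Measured here: internal-marker reporter transcript from HepG2 cells transfected with MRTUs, harvested at 24 h. cDNA PCR products were 6-FAM labelled by primer extension, cut with HpaI for 2 h at 37 C, and resolved by CE.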

[20] = ATG_GAL4_TRANS: Attagene TRANS-FACTORIAL HepG2 Assay for GAL4 (Internal Marker) (AID 2282976; active means hit-call score of the fitted dose curve at least 0.9, where 1 is the maximum); settings: HepG2 Attagene TRANS GAL4 internal marker reporter
Procedure, shortened: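 HepG2 cells transiently transfected with multiplexed GAL4-UAS reporter constructs were dosed for 24 h. Reporter mRNA was measured by RT-PCR, 6-FAM primer extension, HpaI digestion and capillary electrophoresis, and gain of signal was fitted relative to DMSO.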

Measured: AC50

CCn1c2ccccc2c2cc(N)ccc21
active: [2] 3.35 µM | [3] 100 µM | [4] 67.9 µM | [7] 27.3 µM
inactive: [1] | [5] | [6] | [8] | [9] | [10] | [11] | [12] | [13] | [14] | [15] | [16]

O=C1CCCCCCCCCCOCCCCO1
active: [2] 26.6 µM
inactive: [1] | [3] | [4] | [5] | [6] | [7] | [8] | [10] | [11] | [17] | [18] | [12] | [15] | [19]

CCCCC[Si](OCC)(OCC)OCC
active: [2] 7.23 µM
inactive: [1] | [3] | [4] | [5] | [6] | [7] | [8] | [9] | [10] | [11] | [17] | [15] | [20]

C=C(C)C(=O)NCCCN(C)C
inactive: [1] | [2] | [3] | [4] | [5] | [6] | [7] | [8] | [9] | [10] | [11] | [17] | [18] | [15] | [19] | [20]

CCCCCCC#CC(=O)OC
active: [2] 30.5 µM
inactive: [1] | [3] | [4] | [5] | [6] | [7] | [8] | [9] | [10] | [11] | [15] | [19] | [16]

O=C(O)c1ccc(C(=O)O)cc1
inactive: [1] | [2] | [3] | [4] | [5] | [6] | [7] | [8] | [9] | [10] | [11] | [17] | [18] | [15] | [19] | [20]

CCCCCNCCCCC
active: [2] 59.4 µM
inactive: [1] | [3] | [4] | [5] | [6] | [7] | [8] | [9] | [10] | [11] | [17] | [18] | [15] | [20]

COC(C(=O)O)c1ccccc1 (stereo unspecified)
inactive: [1] | [2] | [3] | [4] | [5] | [6] | [7] | [8] | [9] | [10] | [11] | [18] | [15] | [20]

COc1cc(C)cc(O)c1
inactive: [1] | [3] | [4] | [5] | [6] | [7] | [8] | [9] | [10] | [11] | [17] | [12] | [15] | [19] | [20]
active: [2] 20.5 µM

Source: PubChem BioAssay (EPA / NIEHS)
